Screening data: PubChem BioAssay, several laboratories
This is a sample that favours compounds with a hit; in the whole collection about 7.6% have one here.
M1 ag – M1 muscarinic receptor agonists, primary screen, CHO-M1 cells, Fluo-4 calcium, agonist mode; Fluo-4 calcium fluorescence; hits give high values; B-score at 10 µM; actives 3% (n = 64,000);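 active means fluorescence rise, raw or as B-score row- and column-corrected plate score, outside the 99.7% band of its plate's samples, either direction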
M1 antag – antagonists of rat M1 muscarinic receptor. Muscarinic acetylcholine receptor M1 (Rattus norvegicus), P08482. CHO-M1 cells, Fluo-4 calcium, ACh EC80 antagonist mode; hits give low values. B-score at 10 µM. actives 3.4% (n = 64,000). AID 628, 2007;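 active means calcium fluorescence response, raw or row-and-column corrected B-score, differing from the plate sample mean either way at a set confidence level, mostly lower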
Cav3 T inh – Cav3.2 calcium influx blockers – cell-based, Fluo-4 calcium fluorescence, FDSS, MLSMR library, primary screen. Voltage-dependent T-type calcium channel subunit alpha-1H (Homo sapiens), O95180. Cav3.2-expressing cells; hits give low values. B-score at 10 µM. actives 4% (n = 100,000);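 active means single-dose well whose peak fluorescence ratio is a statistical outlier from its plate by either plate-standardised score or position-corrected B-score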
PLAP act – PLAP enzyme activators, biochemical, luminescence, HTS; activation fold at 20 µM; actives 1.2% (n = 96,000); purified PLAP enzyme, luminescent substrate read-out; hits give high values; AID 696, 2007; Alkaline phosphatase, placental type (Homo sapiens), P05187; in the data active means activation fold above about 2
Target sequence (P05187 whole entry, looked up): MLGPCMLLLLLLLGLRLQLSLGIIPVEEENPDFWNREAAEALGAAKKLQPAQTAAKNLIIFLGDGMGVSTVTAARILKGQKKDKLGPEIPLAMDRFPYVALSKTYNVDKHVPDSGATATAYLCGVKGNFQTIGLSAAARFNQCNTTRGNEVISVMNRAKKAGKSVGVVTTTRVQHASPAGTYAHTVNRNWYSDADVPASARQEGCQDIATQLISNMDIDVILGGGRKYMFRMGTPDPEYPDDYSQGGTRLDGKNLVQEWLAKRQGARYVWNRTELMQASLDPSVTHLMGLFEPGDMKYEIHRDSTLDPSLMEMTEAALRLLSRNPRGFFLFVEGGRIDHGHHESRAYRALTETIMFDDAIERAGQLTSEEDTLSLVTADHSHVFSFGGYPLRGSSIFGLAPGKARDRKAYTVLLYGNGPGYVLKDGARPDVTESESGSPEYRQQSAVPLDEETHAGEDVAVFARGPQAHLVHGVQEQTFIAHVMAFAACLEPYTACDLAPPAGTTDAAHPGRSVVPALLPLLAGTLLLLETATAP
M1 antag confirm – rat M1 muscarinic receptor antagonists, confirmation, CHO cells, Fluo-4 calcium, duplicate; shares compounds with M1 antag; ACh EC80 antagonism; hits give low values; calcium response (max-min fluorescence) at 10 µM; actives 43% (n = 1,700);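 active means calcium response below the same-plate mean of wells given acetylcholine alone at its 80%-effect dose, minus 3 SD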;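 further: raw fluorescence intensity difference in arbitrary instrument units and not normalized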
mGluR4 antag – human mGluR4 response to M1 antagonist hits, M1 allosteric modulator project, cell-based, antagonist mode, secondary assay 1 | actives 0.9% (n = 1,700) | fluorescence response (max-min) at 10 µM | CHO-mGluR4 calcium flux, Fluo-4 fluorescence, glutamate EC80; hits give low values | shares compounds with M1 antag;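 active means fluorescence response below the plate's average for near-maximal glutamate wells, less 3 SD of those wells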;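 further: raw unnormalized fluorescence span taken in the window right after glutamate addition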
Active calls of the source: *.

What do the screens show for `Cc1ccc(CN(C)CCc2ccccn2)cc1`?
M1 ag: -0.18; M1 antag: -1.2; Cav3 T inh: 0.54; PLAP act: 0.7

Results for CC(=O)c1cn(CC(=O)Nc2ccc(C)cc2C)c2ccccc12 ?
Cav3 T inh: -0.38

Results for CC(C)C[C@H](NC(=O)OC(C)(C)C)c1nnc(SCC(=O)Nc2ccc(Br)cc2)o1 ?
M1 ag: 0.019; M1 antag: -3.1*; Cav3 T inh: -6.5*; PLAP act: 1.4; M1 antag confirm: 555; mGluR4 antag: 182

Results for O=C(NCCc1ccccc1)C1CCN(S(=O)(=O)c2ccc(-c3nn[nH]n3)cc2)CC1 ?
M1 ag: -0.13; M1 antag: 0.018; Cav3 T inh: 0.018; PLAP act: 1.2

What do the screens show for `O=C(NC1CCN(Cc2ccccc2)CC1)C1CCCN(c2nnc(-n3cccc3)s2)C1` (stereo not drawn)?
M1 ag: -0.65; M1 antag: -3.3*; Cav3 T inh: 0.95; PLAP act: 1.5; M1 antag confirm: 260*; mGluR4 antag: 194

How did CCOC(=O)c1cc2c(=O)n3cccc(C)c3nc2n(C)c1=N do in these assays?
M1 ag: 0.0097; M1 antag: 0.71; PLAP act: 1.3

Results for CC(C1CC1)N(C(=O)c1ccccc1O)c1ccccc1 (stereo not drawn) ?
M1 ag: -0.36; M1 antag: -3.6*; Cav3 T inh: -0.12; PLAP act: 1.3; M1 antag confirm: 548; mGluR4 antag: 218

Results for Cc1nn(C)c(C)c1S(=O)(=O)Nc1ccc2c(c1)OCO2 ?
M1 ag: 0.21; M1 antag: -5.9*; Cav3 T inh: 0.17; PLAP act: 0.9; M1 antag confirm: 559; mGluR4 antag: 203

How did O=C1CC(N2CCC(c3nc4ccccc4s3)CC2)C(=O)N1 (stereo not drawn) do in these assays?
M1 ag: 0.048; M1 antag: -1.7*; Cav3 T inh: -0.17; PLAP act: 1.5; M1 antag confirm: 664; mGluR4 antag: 183

What do the screens show for `O=C(Nc1cccc(Cl)c1)NC1CCCCC1`?
M1 ag: -1.8; M1 antag: -2.2*; Cav3 T inh: -1.6; PLAP act: 0.9; M1 antag confirm: 630; mGluR4 antag: 223

How did CCOC(=O)C1CCN(C(=O)c2sc3nc(C)nc(N4CCC(C)CC4)c3c2C)CC1 do in these assays?
Cav3 T inh: -2.2

Results for CCN(CC)CCCNC(=O)c1cc(-c2ccc(Cl)c(Cl)c2)on1 ?
M1 ag: -0.87; M1 antag: -3*; Cav3 T inh: 0.16; PLAP act: 1.2; M1 antag confirm: 474*; mGluR4 antag: 176

What do the screens show for `CCOC(=O)c1[nH]c2ccc(Br)cc2c1NC(=O)CCN1CCCCC1`?
M1 ag: -0.58; M1 antag: -15*; Cav3 T inh: -1.8; PLAP act: 1.8; M1 antag confirm: 25*; mGluR4 antag: 143*

How did CCOC(=O)Cc1csc(NC(=O)CC(C)(C)C)n1 do in these assays?
Cav3 T inh: -0.096; PLAP act: 1

Results for CCN1CCN(c2ncc(C(=O)Nc3cc(Cl)ccc3OC)c3ccccc23)CC1 ?
M1 ag: -0.075; M1 antag: -21*; PLAP act: 1.5; M1 antag confirm: 21*; mGluR4 antag: 247

What do the screens show for `O=c1oc2ccccc2c2c1nc(C(F)(F)F)n2-c1ccccc1`?
Cav3 T inh: -0.55; PLAP act: 1

Results for C=CCn1c(SCc2ccccc2C#N)nnc1-c1cc(Br)ccc1O ?
M1 ag: 1.4; M1 antag: -3.8*; Cav3 T inh: -2.9; PLAP act: 1.3; M1 antag confirm: 330*; mGluR4 antag: 193

How did Cc1cc(C)c2c(CN3CCN(C/C=C/c4ccccc4)CC3)cc(=O)oc2c1 do in these assays?
M1 ag: -0.86; M1 antag: -3.6*; Cav3 T inh: -0.079; PLAP act: 1.5; M1 antag confirm: 259*; mGluR4 antag: 223
